Experimental findings from PubChem BioAssay (NCI) are described below.

Assay [1] in a line: NCI Yeast Anticancer Drug Screen. Data for the rad50 strain (AID 155).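 Note: 0% = growth of vehicle-only cultures of the same strain.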 The following applies: S. cerevisiae rad50 strain growth inhibition; at 50.0 µM; active compounds read high. In short, it runs like this: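 Yeast carrying a defined DNA repair defect were exposed to test compounds, and growth was compared with vehicle-treated controls to give percent inhibition.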
Assay [2] is described as follows: NCI Yeast Anticancer Drug Screen. Data for the mec2-1 strain (AID 157). The following applies: S. cerevisiae mec2-1 strain, at 50.0 µM, active compounds read high. In short, it runs like this: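 Vehicle-treated cultures served as reference for growth inhibition of compound-exposed mec2-1 yeast.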
A short description of assay [3]: NCI Yeast Anticancer Drug Screen. Data for the sgs1 mgt1 strain (AID 161).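 Note: 0% = growth of cultures given vehicle only.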 Conditions: S. cerevisiae sgs1 mgt1 strain, at 50.0 µM, active compounds read high. Summed up: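 Inhibition of yeast growth, normalised to vehicle-treated controls, is reported for a strain bearing genetic alterations in DNA damage repair.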
Assay [4] can be described thus: NCI Yeast Anticancer Drug Screen. Data for the cln2 rad14 strain (AID 165).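 Note: 0% = growth equal to vehicle treated cultures.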 The following applies: S. cerevisiae cln2 rad14 strain, at 50.0 µM, active compounds read high. Summed up:
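Each compound was tested on cln2 rad14 yeast. Inhibition of growth was calculated against vehicle-exposed controls.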

Assay [5] in a line: NCI Yeast Anticancer Drug Screen. Data for the bub3 strain (AID 167). The following applies: S. cerevisiae bub3 mutant strain, at 50.0 µM, active compounds read high. Summed up:
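Compounds were applied to a genetically altered yeast strain carrying a cell-cycle control defect. Growth inhibition was scored against vehicle-treated controls.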

The nature of assay [6]: NCI Yeast Anticancer Drug Screen. Data for the mlh1 rad18 strain (AID 175). Conditions: S. cerevisiae mlh1 rad18 strain growth inhibition; at 50.0 µM; active compounds read high. Summed up:
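Vehicle-treated cultures served as the reference for growth inhibition in a yeast strain carrying DNA damage repair alterations exposed to each compound.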

Compounds without any hit were thinned out: in the full panel of roughly 79,000, 15% have a hit. A number with no mark means an inactive call. Active and inactive are the calls of the source. Cut-off read from the data, not from the text of the source: active = growth inhibition above about 70%; inactive = the rest.

Turning to `Cc1cc(=O)[nH]c(=S)n1-c1nc2ccccc2o1`, the growth inhibition in assay [1] is -11.2%; in assay [2] it was 7.65%; in assay [3] it was -0.8%; in assay [4] it was -9.55%; in assay [5], -27.6%; in assay [6], 12.8%.

Turning to `NCCCn1c2ccccc2c2cnccc21`, the growth inhibition is 7.2% in assay [1]; 4.15% in assay [2]; 2.15% in assay [3]; -6.65% in assay [4]; -20.2% in assay [6].

With `Cc1ccc(CN(C)C)c(C(O)c2ccccc2)c1` (centres undefined), the growth inhibition in assay [1] was 14.9%; in assay [2] it was -0.75%; in assay [3], -0.1%; in assay [4], 11.1%; in assay [6], -2.45%.

For `Cc1cc(C)c(NS(=O)c2cccc(C(F)(F)F)c2)c(C)c1` (centres undefined), the growth inhibition is -47.1% in assay [1]; -26.5% in assay [2]; -61% in assay [3]; -9.75% in assay [4]; -43% in assay [6].

For the compound `C[C@@H](CO)OCOCc1ccccc1`, the growth inhibition in assay [1] was 7.5%; in assay [2], -1.25%; in assay [3], 4%; in assay [4], 18.5%; in assay [6] it was 19.5%.

As for `O=C(CCOP(=O)(NCCCl)NCCCl)c1ccccc1`, the growth inhibition in assay [1] was 5.2%; in assay [2] it was -14.8%; in assay [3], 0.25%; in assay [4], 7.25%; in assay [6], 24%.

`O=C1NC2c3ccccc3CCC12` (centres undefined): the growth inhibition in assay [1] was -1.55%; in assay [2] it was -5.45%; in assay [3], -1.5%; in assay [4], -71.8%; in assay [6], -4.5%.

On to `CN(C)N=Nc1c(F)cccc1F`, for which the growth inhibition in assay [1] was -5.85%; in assay [2], -13.8%; in assay [3], -28.6%; in assay [4] it was 20.4%; in assay [5], 8.9%; in assay [6], 0.65%.

With `CCCCCOS(=O)(=O)O`, the growth inhibition is -0.3% in assay [1]; 4.3% in assay [2]; -0.6% in assay [3]; -11% in assay [4]; 5.3% in assay [6].

For the compound `O=C(O)[C@@H]1[C@@H]2C[C@@H]3[C@H](OC(=O)[C@@H]31)[C@@H]2O`, the growth inhibition in assay [1] is -20.9%; in assay [2] it was -12.2%; in assay [3], -25.4%; in assay [4] it was 1.9%; in assay [6], -41.4%.

For the compound `CS(=O)(=O)NCC1OC(n2cnc3c(N)ncnc32)C(O)C1O` (centres undefined), the growth inhibition in assay [1] was 12.2%; in assay [2] it was -9.3%; in assay [3] it was 19%; in assay [4], -5.95%; in assay [6], 1.8%.

For the compound `CC(=O)Nc1ccc(/C=C2\C(=O)Nc3ccccc32)cc1`, the growth inhibition in assay [1] was -15.4%; in assay [2] it was -20.1%; in assay [3], -23%; in assay [4] it was -11.8%; in assay [6] it was -5.9%.

For the compound `Cn1c(=O)c2[nH]c(C3CC(=O)CC(c4nc5c([nH]4)c(=O)n(C)c(=O)n5C)N3)nc2n(C)c1=O` (centres undefined), the growth inhibition was -1.75% in assay [1]; 5.1% in assay [2]; -14.4% in assay [3]; 1.8% in assay [4]; 7.15% in assay [6].

On to `NC(=O)c1cc(Br)ccc1O`, for which the growth inhibition in assay [1] is 11.2%; in assay [2] it was -12.7%; in assay [3], 6.9%; in assay [4], 8.9%; in assay [6] it was 17.2%.

In the case of `C=C1C(=O)OC2/C=C(/CO)C3(O)CC(O)C(C)(CC(OC(=O)/C(C)=C/C)C12)O3` (centres undefined), the growth inhibition in assay [1] was 7.2%; in assay [2], -13.9%; in assay [3] it was 14.9%; in assay [4] it was 17.4%; in assay [6], -27.2%.

Consider `O=C(Nc1ccc2[nH]c3c(-c4ccccc4)nccc3c2c1)c1ccccc1[N+](=O)[O-]`, for which the growth inhibition is 15.8% in assay [1]; -21.2% in assay [2]; -5.3% in assay [3]; 6.65% in assay [4]; 5.35% in assay [6].

On to `COC(=O)C12OCC34C(CC5C(C)=C(O)C(=O)CC5(C)C3C(O)C1O)OC(=O)C(OC(C)=O)C24` (centres undefined), for which the growth inhibition in assay [1] is 81.5% (active); in assay [2] it was 69.5%; in assay [3], 80.5% (active); in assay [4] it was 79.3% (active); in assay [5], 79% (active); in assay [6], 84.2% (active).

Consider `[N-]=[N+]=Nc1ccc2[nH]c3ccccc3c(=O)c2c1`, for which the growth inhibition was 17.9% in assay [1]; -1.05% in assay [2]; 16.9% in assay [3]; -23.4% in assay [4]; 36.7% in assay [6].

`Cc1ccc(S(=O)(=O)Nc2nnc(CC(C)C)s2)cc1`: the growth inhibition in assay [1] was 36.2%; in assay [2], -6.45%; in assay [3], 35.2%; in assay [4], 28.1%; in assay [6] it was 35.9%.

For the compound `CC1(C)C(CC(=O)O)CCCC1CC(=O)O` (centres undefined), the growth inhibition in assay [1] is 12.2%; in assay [2] it was 0.95%; in assay [3] it was 4.15%; in assay [4], 2.15%; in assay [6], 49.2%.

As to `Cc1c([N+](=O)[O-])ccc2c(NCCCN(C)C)ccnc12`, the growth inhibition is -2.5% in assay [1]; -5.65% in assay [2]; -5.35% in assay [3]; -6.4% in assay [4]; -36.4% in assay [6].

Turning to `CN(C)c1ccc2c(c1)c1cc(N(C)C)ccc1n2Cc1ccccc1`, the growth inhibition is -2.05% in assay [1]; -19.6% in assay [2]; 12.2% in assay [3]; -30.4% in assay [4]; -10.2% in assay [6].

As for `ON(C(=S)Nc1ccccc1)c1ccccc1`, the growth inhibition in assay [1] is 20.9%; in assay [2] it was 12.8%; in assay [3], 21.1%; in assay [4], -13.7%; in assay [5], 8.3%; in assay [6], 15.9%.

On to `N#CSc1nc[nH]c1C(N)=O`, for which the growth inhibition in assay [1] was -38.2%; in assay [2] it was -12.4%; in assay [3], 3.45%; in assay [4], -16.6%; in assay [6], -4.4%.
